{"source": "PubChem BioAssay (NCI)", "note": "Compounds without any hit were thinned out: in the full panel of roughly 83,000, 20% have a hit.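 Treatment: one concentration, 48 hours, 96-well format. Scoring: percent growth, with anything below 10 considered active.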 The source made the active and inactive calls."}
{"system": "HOP-62 NSCLC", "assay": "NCI-60 one-dose screen, 48 h (100 = growth as untreated, 0 = no growth, -100 = all killed)", "settings": "10 µM unless noted"}
{"smiles": "COc1ccc(OC)c(N(CCN2C(=O)c3ccccc3C2=O)C(=O)CCl)c1", "growth": "-3% (active)"}
{"smiles": "O=C(NC1CCN(Cc2ccccc2)CC1)c1cc(C(=O)NC2CCN(Cc3ccccc3)CC2)cc(C(=O)NC2CCN(Cc3ccccc3)CC2)c1", "growth": "58.7% (inactive)"}
{"smiles": "CCOC(=O)c1c(Cl)c2c(n1Cc1ccccc1)-c1oncc1CCC2", "growth": "80% (inactive)"}
{"smiles": "O=C(/C=C/c1ccccn1)c1ccc(OCc2nnc(-c3ccc(Cl)cc3)o2)cc1", "growth": "44.6% (inactive)"}
{"smiles": "CSc1nc2c(c(=O)n1C)N=C1c3ccccc3C(=O)C1C(c1ccccc1)N2", "note": "(centres undefined)", "growth": "76.9% (inactive)"}
{"smiles": "CC/C=C\\C[C@H](O)C/C=C1/C(=O)C=C[C@@H]1C/C=C\\CCCC(=O)OCCS(=O)(=O)c1ccccc1", "growth": "22.1% (inactive)"}
{"smiles": "Cc1cc(Nc2ccc(OCc3ccccc3)cc2)nc2cc(O)ccc12", "growth": "57.7% (inactive)"}
{"smiles": "CSc1nc2c(c(=O)[nH]1)N=C1c3ccccc3C(=O)C1C(c1ccc(F)cc1)N2", "note": "(centres undefined)", "growth": "63.6% (inactive)"}
{"smiles": "CCOc1ccccc1CN1CCc2nc3cc(C(C)(C)C)[nH]n3c(=O)c2C1", "growth": "99.6% (inactive)"}
{"smiles": "O=C(NC(=S)Nc1cccc(NC(=S)NC(=O)c2ccccc2)c1)c1ccccc1", "growth": "52.5% (inactive)"}
{"smiles": "CCOC(=O)c1c2c(n3cccc(Cl)c13)C(=O)c1ncccc1C2=O", "growth": "41.9% (inactive)"}
{"smiles": "O=C(NN1C(=O)CSC1c1ccc(Cl)cc1)c1[nH]c2ccc(F)cc2c1-c1ccccc1", "note": "(centres undefined)", "growth": "78.1% (inactive)"}
{"smiles": "COc1ccc(-n2c(C(O)c3ccccc3)nn(CN3CCOCC3)c2=S)cc1", "note": "(centres undefined)", "growth": "101% (inactive)"}
{"smiles": "CCCC(=O)CC(C)=O.CCCC(=O)CC(C)=O.[Cu]", "growth": "94.3% (inactive)"}
{"smiles": "COc1ccc(C2Nc3ncnc(N)c3N=C3c4ccccc4C(=O)C32)cc1", "note": "(centres undefined)", "growth": "85.2% (inactive)"}
{"smiles": "Nc1nc(N)c2c(n1)NC1(C=C(O)c3ccccc31)C1=C(N2)c2ccccc2C1=O", "note": "(centres undefined)", "growth": "104% (inactive)"}
{"smiles": "CCOC(=O)c1cnc2ccc(Cl)cc2c1NCCCN(C)C", "growth": "8.63% (active)"}
{"smiles": "CCCCCCc1cc2cc(-c3nc4ccccc4[nH]3)c(=Nc3ccccc3C)oc2cc1O", "growth": "58% (inactive)"}
{"smiles": "OC(c1ccccc1)c1nnc(SCc2ccccc2)n1Cc1ccccc1", "note": "(centres undefined)", "growth": "91.5% (inactive)"}
{"smiles": "CC(=O)O[C@@H]1/C=C/C(=O)N[C@@H](C)CCC/C=C/[C@@H]2CCC[C@H]21", "growth": "99% (inactive)"}
{"smiles": "COc1ccc(C2Nc3nc(OC)n(C)c(=O)c3N=C3c4ccccc4C(=O)C32)cc1", "note": "(centres undefined)", "growth": "91.1% (inactive)"}
{"smiles": "CN1CCN(c2nc(Nc3ccc(O)cc3)nc3ccccc23)CC1", "growth": "74.5% (inactive)"}
{"smiles": "COc1ccc(/C=C2\\SC(=Nc3ccccc3)NC2=O)cc1", "growth": "-95.3% (active)"}
{"smiles": "CCOC(=O)c1cc2c(n1Cc1cc(OC)c(OC)c(OC)c1)-c1oncc1CCC2", "growth": "39.8% (inactive)"}
{"smiles": "Cn1c2c(c(=O)[nH]c1=O)NC1=C(C(=O)c3ccccc31)C1(C=C(O)c3ccccc31)N2", "note": "(centres undefined)", "growth": "101% (inactive)"}
{"smiles": "FC(F)(F)c1cccc(Nc2nc(-c3ccccc3)nc3ncccc23)c1", "growth": "84.5% (inactive)"}
{"smiles": "O=C(Nc1ccc(Cl)cc1)c1cc2ccccc2cc1OP(=O)(O)O", "growth": "32.3% (inactive)"}
{"smiles": "COC(=O)/C(=C\\c1c(-c2ccccc2)[nH]c2ccccc12)S(C)(=O)=O", "growth": "38.2% (inactive)"}
{"smiles": "Nc1ccc(C2c3ccccc3Oc3ccccc32)cc1", "growth": "91.8% (inactive)"}
{"smiles": "N#CC(C#N)=Cc1c(-c2ccccc2)[nH]c2ccccc12", "growth": "35.6% (inactive)"}
{"smiles": "CCCCc1ccc(NS(=O)(=O)c2cc3c4c(c2)CCN4C(=O)CC3)cc1", "growth": "8.96% (active)"}
{"smiles": "O=C(CSc1ncccc1C(=O)O)Nc1ccc(Oc2ccccc2)cc1", "growth": "93.8% (inactive)"}
{"smiles": "N#C/C(=C\\c1c(-c2ccccc2)[nH]c2ccccc12)C(=O)c1ccccc1", "growth": "43% (inactive)"}
{"smiles": "O=C1/C=C/[C@@H](O)[C@@H]2C[C@@H](O)C[C@H]2/C=C/CCCCO1", "growth": "23.8% (inactive)"}
{"smiles": "CCCC(c1nnnn1C1CCCCC1)N1CCN(C(=O)c2ccco2)CC1", "note": "(centres undefined)", "growth": "79.2% (inactive)"}
{"smiles": "Nc1nc(Nc2cccc(F)c2)nc2ccccc12", "growth": "65.7% (inactive)"}
{"smiles": "CC(C)(C)c1ccc(C2CC(=O)C3=C(C2)Nc2ccccc2N(C(=O)c2ccccc2Cl)C3c2ccc(F)cc2)cc1", "note": "(centres undefined)", "growth": "25.3% (inactive)"}
{"smiles": "O=CCCCC(O)C=O", "note": "(centres undefined)", "growth": "95% (inactive)"}
{"smiles": "CN(O)c1nc(N(C)O)nc(N2CCOCC2)n1", "growth": "34.5% (inactive)"}
